# PAX8 reporter: PAX8 transcriptional activity inhibition. RMG-I TPO-luciferase reporter, SteadyGlo, 24 h. inhibition, % at 12.6 µM. hit rate 1.2% among 360,000;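 active means mean replicate inhibition at least 60% with every replicate also reaching 60%; inconclusive means only one of the two criteria is met; inactive means mean below 60% and not all replicates reaching 60%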;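 further: luciferase light reporting Pax8 driven TPO promoter activity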
# EWS-Fli inh: inhibitors of EWS/Fli oncoprotein transcriptional activity; A673 NR0B1-luciferase reporter, viability-normalised; inhibition, % at 12.6 µM; hit rate 0.67% among 350,000; AID 651661;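 active means mean inhibition of at least 50% after viability correction, with every replicate also passing that limit; inconclusive means mean reaches 50% but only one of two replicates passes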;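 further: firefly luciferase signal divided by Alamar Blue viability fluorescence both relative to DMSO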
# TROY signal inh: TROY signaling inhibition. AID 1347056. inhibition, % at 10 µM. hit rate 0.98% among 360,000. Q293 LMP1-TROYcd NF-kB luciferase reporter, 4 h;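 active means compounds whose plate-normalised and pattern-corrected inhibition of the luciferase reporter signal at the single screening dose is 50% or more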
# LGR2 antag: Drosophila LGR2 receptor signaling inhibition | HEK293 LGR2, CRE-luciferase, bursicon-stimulated, 4 h | inhibition, % at 9.99 µM | hit rate 0.35% among 380,000;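 active means drop in luminescence signal, shown as inhibition above about 50% in the replicate tests, limit read from the data, passing the limit was not always enough; inconclusive means probably only some replicates passing the limit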;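 further: agonist challenge used bursicon conditioned medium at about half maximal strength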
# TWEAK-Fn14 inh: inhibitors of TWEAK-Fn14 interaction signaling; inhibition, % at 10 µM; TWEAK-stimulated Fn14 reporter cells, luciferase luminescence, 8 h; AID 1159606; hit rate 2% among 360,000; in the data active means inhibition above about 50%
# Hits are given with their value; 0 = inactive; ? = inconclusive; - = no result given. An excerpt weighted towards active compounds, which were near 2.8% of everything screened.
SMILES,PAX8 reporter,EWS-Fli inh,TROY signal inh,LGR2 antag,TWEAK-Fn14 inh
COc1cc(C2c3cc4c(cc3C(OC3OC5COC(c6cccs6)OC5C(O)C3O)C3COC(=O)C23)OCO4)cc(OC)c1O (stereo unspecified),69,60,0,0,0
Cc1ccc(/C=N\NC(=O)c2csnn2)cc1,-,-,0,-,50
C[C@@H]1CN([C@@H](C)CO)C(=O)c2cc(NS(=O)(=O)c3ccccc3)ccc2O[C@@H]1CN(C)C,0,-,-,0,-
O=C(COC(=O)c1ccc([N+](=O)[O-])o1)Nc1cccc(S(=O)(=O)N2CCCCC2)c1,0,0,0,0,0
COc1ccc(S(=O)(=O)Nc2ccc3c(c2)CC(=O)N([C@H](C)CO)C[C@H](C)[C@H](CN(C)Cc2ccc(-c4ccccc4)cc2)O3)cc1,0,0,-,0,-
CCN(CC)c1ccc(N2C(=O)CSC2=S)cc1,0,0,0,0,72
CCOCCCNC(=O)C(NC(=O)CNC(C)=O)c1ccc(C)cc1 (stereo unspecified),-,-,0,-,73
CC(=O)NNc1ncnc2c1cnn2-c1ccc(C)c(C)c1,0,0,54,0,66
Cc1nc(C)c(C(=O)Nc2ccccc2)s1,-,-,0,0,0
Cc1cccc(-n2ncc3c(N4CC(C)CC(C)C4)ncnc32)c1 (stereo unspecified),0,0,0,0,0
CCOC(=O)c1[nH]c2c(c1C)C(=O)CC(c1ccco1)C2 (stereo unspecified),83,0,0,0,0
O=C(NCc1ccco1)C1CC(c2ccccc2C(F)(F)F)=NO1 (stereo unspecified),0,0,0,0,0
O=C(Nc1cccc(-c2nnc(-c3ccccc3)o2)c1)c1ccc(Br)o1,-,0,58,0,0
COc1cc2cncc(Cc3ccc(Cl)cc3)c2cc1OC,-,-,58.0,-,75.4
COc1ccc(N=C(C)C2C(=O)c3ccccc3C2=O)cc1,-,-,0,-,64
C/C=C/c1ccc2c(c1)O[C@H](CN(C)Cc1ccc(F)cc1)[C@@H](C)CN([C@@H](C)CO)S2(=O)=O,-,0,-,0,-
CO[C@@H]1CN(C)C(=O)c2ccc(NS(=O)(=O)c3ccccc3)cc2OC[C@H](C)N(C)C[C@H]1C,-,0,-,0,-
CC(=O)N(C)c1ccc(C=C2C=Cc3ccccc32)cc1,0,0,71,0,79
CCOc1ccc(-c2[nH]ncc2-c2ccc(OC)c(OC)c2)c(O)c1,-,-,0,-,0
CC(C)NC(=O)Nc1ccc2c(c1)C(=O)N([C@@H](C)CO)C[C@@H](C)[C@@H](CN(C)S(=O)(=O)c1ccccc1)OCCCC[C@@H](C)O2,0,0,-,0,-
COc1ccccc1C#Cc1ccc([C@@H]2[C@@H](C#N)N(C(=O)C3CCCCC3)[C@@H]2CO)cc1,0,0,-,0,-
O=C(Nc1ccc(F)cc1)N[C@@H]1C=C[C@H](CC(=O)N2CCOCC2)O[C@@H]1CO,0,0,-,0,-
COc1ccc2cc(-c3cc(C(=O)O)c4ccccc4n3)ccc2c1,0,-,0,-,75.0
CCCNC(=O)N(C)C[C@@H]1Oc2ncc(C#Cc3ccncc3)cc2C(=O)N([C@H](C)CO)C[C@@H]1C,-,0,-,0,-
CS(=O)(=O)c1nc(-c2ccc(F)cc2)cc(C(F)(F)F)n1,0,0,52,0,86
SMILES,PAX8 reporter,EWS-Fli inh,TROY signal inh,LGR2 antag,TWEAK-Fn14 inh
C[C@H]1CN([C@@H](C)CO)C(=O)c2cc(NC(=O)Cn3cnnn3)ccc2O[C@H]1CN(C)Cc1ccc(Cl)c(Cl)c1,0,0,-,0,-
COC(=O)c1sc(NC(=S)NC(=O)c2ccccc2)nc1C,0,0,52,0,0
O=C(NCc1cccnc1)/C(=C\c1ccc(-c2cccc(Cl)c2)o1)S(=O)(=O)c1ccccc1,-,-,78,87,104
C[C@@H]1CN([C@H](C)CO)S(=O)(=O)c2ccc(C#C[C@@H](C)O)cc2O[C@H]1CN(C)C(=O)C1CC1,-,0,-,0,-
O=C(Oc1ccc(C(=S)N2CCC(O)CC2)cc1)c1ccc(Cl)cc1,0,0,57,0,0
CC(=O)c1ccc(N2CCC(c3cc(-c4ccc(Cl)cc4Cl)n[nH]3)CC2)c([N+](=O)[O-])c1,0,-,0,-,88
COc1cccc(/C=C2\SC(=S)N(CCCC(=O)N3CCCCC3)C2=O)c1,0,0,0,0,0
O=C(Nc1ccccc1)N1CCCCN2[C@H](CO)[C@H](c3ccc(C#Cc4ccccc4)cc3)[C@H]2C1,109,63,-,0,-
CC(C)(C)c1ccc(-c2noc(CCC(=O)Nc3cccnc3)n2)cc1,87,0,58,0,0
COc1cccc(C=Nc2ccc(N3CCOCC3)cc2)c1O,0,0,0,0,0
O=C(Nc1cccc2ccccc12)NC1Cc2ccccc2C1,0,0,57,0,89
COc1ccc(CNC(=O)Nc2nnc([C@@H]3C[C@H](O)[C@@H](CO)O3)s2)cc1,0,0,0,0,63
C[C@H](CO)N1C[C@H](C)[C@@H](CN(C)S(=O)(=O)c2cn(C)cn2)OCCCC[C@H](C)Oc2ccc(NS(C)(=O)=O)cc2C1=O,-,0,-,0,-
COC(=O)c1cc(Br)c(=O)n(Cc2ccco2)c1,-,-,-,-,77.6
COC(=O)NC(=C(Cl)Cl)S(=O)(=O)c1ccccc1,-,-,0,0,69
O=C(CCl)Nc1ccc(-c2ccccc2)cc1,0,64,0,-,0
CCc1cnc(N2[C@@H](C#N)[C@H](c3ccc(C#CC(C)C)cc3)[C@@H]2CO)s1,0,0,-,0,-
Cc1ccnc(Nc2nc(-c3sc(C)nc3C)cs2)c1,0,0,0,78,84
N#C[C@@H]1[C@H](c2ccc(C#CC3CCCCC3)cc2)[C@@H](CO)N1C(=O)c1cccc(F)c1,0,0,-,64.8,-
CC(=O)Nc1ccc(S(=O)(=O)N2c3ccc(F)cc3CCC2C)cc1 (stereo unspecified),0,?,0,0,0
CCCc1cn(CC[C@H]2CC[C@H](NC(=O)C3CCOCC3)[C@H](CO)O2)nn1,0,0,-,0,-
CCCCCCCCN1C(=O)[C@@H](CC(=O)N2CCN(C(=O)c3ccco3)CC2)C[C@@]2(C(=O)OC)C1=C[C@H](C1CCCC1)O[C@@H]2C,73,0,-,0,-
CN(C)C(=O)C[C@H]1C[C@H]2c3cc(NC(=O)C4CCOCC4)ccc3O[C@H]2[C@@H](CO)O1,0,0,-,0,-
